Screens as filed in PubChem BioAssay.
A selection: hits, their analogues and other compounds. The true share with any hit is near 19%.
TDP1 cell CPT = growth inhibition of DT40 Tdp1-/-;hTDP1 cells with camptothecin (screen for TDP1 inhibitors). 420,000 compounds, 12% hits. chicken DT40 Tdp1-/-;hTDP1 cells + 20 nM CPT, ATP luminescence, 48 h. AID 686979. Potency, µM (doses to about 46.2 µM), inactives show at the highest dose activity change, negative = growth inhibition, usual class: inhibitors; note: potency is the fitted concentration of half-maximal effect; nearly all actives have a fitted effect of over 55% in size
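Cell growth measured by CellTiter-Glo luminescence after a minimum 48 h, 37 C compound exposure with 20 nM CPT in Tdp1-knockout DT40 cells stably expressing hTDP1, seeded 400/well; qHTS titration format.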
HT1080 IDH1KD tx = toxicity to HT-1080 IDH1 knockdown cells (counter line). HT-1080 IDH1 knockdown viability, ATP luminescence, 48 h. Potency, µM (highest dose often 46.1 µM), for the others: at the highest dose activity, negative = toxicity, most hits filed as cytotoxic. AID 686971. 360,000 compounds, 2% hits;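 note: potency is the fitted concentration of half-maximal effect; 0% = DMSO wells and -100% = cell-free medium wells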
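% activity derives from luminescence (CellTiter-Glo), normalised to DMSO and no-cell wells. HT-1080-IDH1KD cells, 750/well, had 48 h compound exposure at 37 °C.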
HT1080NT lethal = kills 2HG-producing HT-1080-NT fibrosarcoma cells. 360,000 compounds, 1.6% hits. Potency, µM (top dose mostly 46.1 µM), for the others: at the top dose activity, negative = less viability, hits mostly cytotoxic. AID 686970. HT-1080-NT fibrosarcoma viability, CellTiter-Glo ATP luminescence, 48 h;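 note: NT is the 2HG producing partner of a matched IDH1 knockdown line; potency is the fitted concentration of half-maximal effect; 0% = DMSO-treated cells and -100% = media-only wells without cells; nearly all actives have a fitted effect of over 55% in size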
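Fibrosarcoma NT cells, 750 per well in 5% FBS RPMI, were exposed to compound for 48 hours. Viability: CellTiter-Glo luminescence.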
IL-1B inflam inh = blocks inflammasome-driven IL-1 beta release. THP-1 LPS/ATP IL-1B secretion, AlphaLISA, 16 h; hits give low values. activity change, % at 57.5 µM. 360,000 compounds, 4.7% hits. AID 743279; in the data active = activity change below about -50%; inconclusive = mostly about -30% to -49%
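Secreted IL-1B measured by AlphaLISA bead assay after 16 h compound exposure of THP-1 cells; compounds (final up to 57.5 uM) added 1 h before LPS (250 ng/mL) and ATP (1.25 mM) stimulation; lower signal means less secretion.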
TDP1 cell noCPT = qHTS for Inhibitors of human tyrosyl-DNA phosphodiesterase 1 (TDP1): qHTS in cells in absence of CPT; DT40 Tdp1-/- hTDP1 cells, no CPT, ATP luminescence, 48 h; Potency, µM (series often up to 46.2 µM), without a hit: at the top dose activity change, negative = growth inhibition, usual class: inhibitors; 420,000 compounds, 15% hits; AID 686978, 2013; note: potency is the fitted concentration of half-maximal effect; nearly all actives have a fitted effect of over 55% in size
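Luminescent ATP content (CellTiter-Glo) served as the growth readout. Knockout chicken DT40 cells expressing human TDP1 were exposed to compounds without camptothecin for a minimum 48 hr at 37 °C.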
An asterisk follows results filed as active; i = inactive; u = inconclusive; x = no result given; [ ] = another dose, or the depositor's remark. Unless noted, calls come from the whole dose curve; as a rule, active = well fitted curve in the direction sought with a large enough effect; inconclusive = small, poorly fitted or top-dose-only effect, or another doubt; inactive = no such curve, though single readings can be large; an effect the other way counts as inactive or inconclusive. Unless noted, % is set by controls: 0 for no effect and ±100 for the full control effect.

SMILES	TDP1 cell CPT	HT1080 IDH1KD tx	HT1080NT lethal	IL-1B inflam inh	TDP1 cell noCPT
CCOc1cc(/C=N/Nc2nc(C)cc(=O)[nH]2)ccc1O	-22.9%	9.7%	22.5%	-6.8	6.3%
O=C1c2[nH]nc(-c3ccc(Br)cc3)c2C(c2cccc(O)c2)N1c1ccc(Cl)cc1 (configuration not stated)	u	x	x	x	23.1µM*
Clc1ccc(-n2cc(-c3ccc(Br)cc3)[n+]3c2CCCCC3)cc1	5.8µM*	u	-7.2%	-14.9	6.51µM*
COc1cccc(C(C(=O)NCc2ccccc2)N(C(=O)c2csnn2)C2CC2)c1 (configuration not stated)	u	19.0%	12.5%	4.1	u
CCOC(=O)C(=CNNc1c(C)csc1C(=O)OC)C(=O)OCC	u	-2.1%	-1.1%	54.0	14.6µM*
CCCCN1C2=C(C(=O)CC(C)(C)C2)C(c2ccccc2)C2=C1c1ccccc1C2=O (configuration not stated)	u	1.8%	19.0%	-19.6	16.4µM*
CCc1nn(CC(=O)Nc2ccc(NC(C)=O)cc2)c(=O)c2cc3sccc3n12	-20.8%	x	x	x	-20.6%
Cc1c(C(=O)NCc2cccc(Cl)c2)sc(=O)n1Cc1ccc(F)cc1	u	-1.8%	-25.1%	-57.9*	u
COc1ccc(NC(=O)C(=O)NCCc2sc(-c3ccc(Cl)cc3)nc2C)cc1	-2.6%	x	x	x	-5.6%
COc1ccc(OC)c(S(=O)(=O)Nc2cccc3ccc(O)cc23)c1	-4.5%	-13.3%	-21.0%	-11.3	u
Cn1ncc(Br)c1C(=O)NC12CC3CC(CC(C3)C1)C2	-19.1%	-11.2%	-12.6%	-3.9	u
CC(Cc1ccccn1)NC(=O)c1ccc(OC2CCN(CCc3ccccc3)CC2)cc1 (configuration not stated)	18.4µM*	-10.3%	-12.0%	i	u
CC(C)(C)n1nnnc1C(c1ccccc1)N1CCN(C/C=C/c2ccccc2)CC1 (configuration not stated)	u	-24.2%	-28.3%	-8.3	u
COc1ccc(-c2noc(N3CCC(C(=O)N4CCN(c5cccc(OC)c5)CC4)CC3)n2)cc1	6.51µM*	x	x	x	3.26µM*
S=C(c1ccc2c(c1)OCO2)N1CCN(c2cccc(Cl)c2)CC1	3.66µM*	3.26µM*	u	31.1	4.11µM*
O=C(Nc1ccc(S(=O)(=O)N2CCCC2)cc1)c1ccc(Br)o1	-11.2%	-0.1%	-11.6%	-27.7	u
Cc1ccc(NC(=O)CCCSc2ccccc2)cc1S(=O)(=O)N1CCOCC1	3.2%	-0.9%	-22.3%	-51.6*	-11.3%
Cc1cc(C)cc(NS(=O)(=O)c2ccc(NC(=S)NC(=O)c3ccc(Br)o3)cc2)c1	16.4µM*	u	u	-8.4	16.4µM*
C[C@@H]1CN([C@@H](C)CO)C(=O)CCCn2nncc2CO[C@@H]1CN(C)C(=O)Nc1ccnc(N2CCOCC2)c1	-6.7%	7.2%	11.2%	17.8	-12.7%
CCc1ccc2[nH]c(=O)c(C(c3nnnn3CCOC)N3CCN(c4ccc(F)cc4)CC3)cc2c1 (configuration not stated)	u	u	u	-8.3	u
O=C(Cc1ccc(Cl)cc1)N1CCN(c2ccccc2)CC1	-22.2%	-1.3%	-5.3%	5.3	10.9%
C[C@@H]1CCCCO[C@@H](CN(C)Cc2ccncc2)[C@@H](C)CN([C@H](C)CO)C(=O)c2cc(NC(=O)c3ccccc3)ccc2O1	-6.9%	9.5%	-0.5%	-17.6	u
Cc1cccc(S(=O)(=O)NC(=O)C2(C)CCN2C(=O)c2cccc(F)c2)c1 (configuration not stated)	-6.5%	18.2%	u	20.5	-3.7%
COc1cc(/C=N/NS(=O)(=O)c2ccc(Br)cc2)ccc1O	3.3%	-0.3%	0.0%	23.7	4.4%
COc1ccc(/C=C2\SC(=Nc3ccccc3OC)NC2=O)cc1	23.1µM*	u	u	u	u
SMILES	TDP1 cell CPT	HT1080 IDH1KD tx	HT1080NT lethal	IL-1B inflam inh	TDP1 cell noCPT
CCOC(=O)C1CCC(CN(Cc2ccc(Cl)cc2)S(=O)(=O)c2cc(Cl)cc(Cl)c2)CC1 (configuration not stated)	20.6µM*	x	x	x	10.3µM*
CC(C)c1ccc(C(=O)NCCCN(C)C)cc1	7.3%	-0.9%	0.3%	0.0	-3.1%
Cc1nc(S(=O)(=O)N2CCN(c3cccc(Cl)c3)CC2)cn1C	-5.7%	x	x	x	-7.7%
O=C(c1ccc(CS(=O)c2ccccc2Cl)o1)N1CCN(c2cccc(Cl)c2)CC1 (configuration not stated)	0.259µM*	x	x	x	0.517µM*
CC(=O)c1cc2c(cc1NC(=O)CN1CCCCC1C)OCO2 (configuration not stated)	-17.3%	0.0%	-16.4%	-2.7	u
CCN1CCN(C(=O)c2ccc3c(c2)N(Cc2ccc(Cl)cc2)C(=O)c2ccccc2S3(=O)=O)CC1	u	x	x	x	23.1µM*
Cc1c(Cc2ccccc2)sc(NC(=O)c2ccco2)c1C(N)=O	-24.0%	u	u	-21.1	u
COC(=O)[C@@]12C[C@@H](CC(=O)N3CCCC3)C(=O)N(Cc3ccccc3)C1=CCC(C)(C)C2	23.1µM*	-17.8%	5.3%	24.7	u
Cn1c(=O)c2c(nc(NCCCO)n2CCc2ccccc2)n(C)c1=O	-12.8%	-0.7%	10.3%	24.7	-29.9%
Cc1ccc(N2CC(C(=O)Nc3ccc(C)c(S(=O)(=O)N(C)C)c3)CC2=O)cc1 (configuration not stated)	9.4%	-11.6%	-15.5%	16.0	-8.3%
CCOC(=O)C1CCC(CN(Cc2ccc(OC)cc2)S(=O)(=O)c2ccc(F)c(C(=O)Nc3cc(Cl)ccc3OC)c2)CC1 (configuration not stated)	-11.1%	x	x	x	-16.5%
CCCCNc1c(-c2cccc(SC(C)CC)c2)nc2ccc(Cl)cn12 (configuration not stated)	16.4µM*	-13.2%	0.0%	-1.6	14.6µM*
Nc1nc(Sc2ccc(C(F)(F)F)cc2[N+](=O)[O-])n[nH]1	-26.5%	-1.1%	-13.2%	-9.1	-17.5%
Cc1ccc(CN2CCOc3ccc(CN4CCN(CCO)CC4)cc3C2)s1	10.4%	x	x	x	-14.5%
CC(NC(=O)Nc1ccc(Cl)cc1)c1ccccc1 (configuration not stated)	u	-0.8%	-0.4%	-3.7	25.9µM*
O=C(CN1C(=O)C2(SCC(=O)N2c2ccccc2)c2ccccc21)Nc1ccccc1C(F)(F)F (configuration not stated)	23.1µM*	x	x	x	u
C[C@@H]1CCCCO[C@H](CN(C)S(=O)(=O)c2ccc(F)cc2)[C@@H](C)CN([C@H](C)CO)C(=O)c2cc(NC(=O)Nc3ccc(C(F)(F)F)cc3)ccc2O1	9.2µM*	-17.5%	-12.3%	-15.8	8.2µM*
C=CCN(CC=C)S(=O)(=O)c1ccc(NC(=S)NC(=O)C2CC2)cc1	23.1µM*	u	u	7.0	13µM*
CCOC(=O)C1CCN(C(c2ccc(OCC)cc2)c2c(O)cc(C)n(CCOC)c2=O)CC1 (configuration not stated)	-9.6%	x	x	x	-13.7%
O=C(CSc1nc2c(sc3ccccc32)c(=O)n1CCCN1CCCC1)NCc1ccco1	2.8%	u	u	-70.2*	-10.4%
